Screens: PubChem, National Center for Advancing Translational Sciences (NCATS)
In the library only some 4.7% were active in any assay of this set; here they are far more common.
D1 potentiator – enhances dopamine response at the human D1 receptor. P21728. HEK293 TREx D1 cells, calcium flux, dopamine EC20 potentiation. potentiation, % at 10 µM. actives 0.036% (n = 360,000); in the data active = potentiation above about 30%
Target sequence (P21728 whole entry, looked up): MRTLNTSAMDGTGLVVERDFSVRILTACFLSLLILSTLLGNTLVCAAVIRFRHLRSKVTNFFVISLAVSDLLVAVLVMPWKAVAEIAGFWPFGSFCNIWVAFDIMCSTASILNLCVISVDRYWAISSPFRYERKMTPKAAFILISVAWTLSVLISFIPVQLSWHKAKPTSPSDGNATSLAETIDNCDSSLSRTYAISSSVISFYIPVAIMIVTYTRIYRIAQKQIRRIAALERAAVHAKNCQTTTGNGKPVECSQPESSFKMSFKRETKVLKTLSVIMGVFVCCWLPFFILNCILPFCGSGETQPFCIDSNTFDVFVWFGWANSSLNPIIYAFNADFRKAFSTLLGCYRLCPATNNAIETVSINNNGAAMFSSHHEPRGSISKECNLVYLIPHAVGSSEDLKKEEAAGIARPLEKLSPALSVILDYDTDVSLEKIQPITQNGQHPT
TRHR PAM – TRH receptor (human) allosteric enhancement; P34981; TRHR cells, fluo-8 calcium fluorescence, EC20 TRH enhancement; enhancement, % at 2 µM; actives 0.66% (n = 360,000); AID 493056; in the data active = enhancement above about 30%
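Enhancer read-out: after compound pinning and an initial kinetic agonist-mode read, an EC20 of TRH (10 nM final) was injected and fluo-8 calcium signal (Ex 480/Em 530) followed at 1 s/cycle for 100 cycles in TRHR-expressing cells.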
D1 antag – blocks dopamine activation of the human D1 receptor; actives 3.2% (n = 360,000); HEK293 TREx D1 cells, calcium flux, dopamine EC80; hits give low values; AID 504652; activity change, negative = inhibition, % at 10 µM; P21728; in the data active = activity change below about -30%
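Inducible Hek293 Trex D1 cells (tetracycline, overnight, 30 C). Calcium dye 30–90 min RT. Antagonist mode: EC80 dopamine added after 180 s compound read.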
D1 ag – agonists of human D1 dopamine receptor; P21728; HEK293 T-REx D1 cells, calcium flux, agonist mode; activation, % at 2 µM; actives 1% (n = 360,000)
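Tetracycline-induced HEK293 TREx D1 cells, force-coupled to calcium signalling, were dye-loaded with a no-wash calcium kit. Compound was pin-added after a 10 s baseline. Fluorescence was read kinetically at 1 cycle/s for 180 s, with calcium rises flagged as agonism.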
TRHR agonist – TRH receptor (human) agonism | TRHR cells, calcium flux fluo-8, FDSS agonist mode | actives 0.18% (n = 360,000) | activation, % at 2 µM | P34981
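Steps: seed TRHR cells overnight; add fluo-8 no-wash Ca dye, RT 30 min–1.5 h; record 10 s baseline; pin-transfer compounds; monitor fluorescence 1 cycle/s for the agonist window. Calcium increases flag candidate agonists.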
Numbers stand for hits; – = inactive; · = not tested or not shown; ! = not active in a repeat. Rule as the data show it, unless noted: active = activation above about 30%; inactive = the rest.

SMILES	D1 potentiator	TRHR PAM	D1 antag	D1 ag	TRHR agonist
COCCNC(=O)c1ccc2c(=O)n(CCc3ccccc3)c(SCC(=O)CC(=O)OC)nc2c1	–	–	-34.5	–	–
O=C(CNC(=O)C(c1ccccc1)c1ccccc1)N/N=C/c1ccc(O)cc1O	–	–	–	–	–
CCN(CC)c1ccc(/C=c2\sc3nnc(-c4ccccc4Cl)n3c2=O)cc1	–	–	–	59	–
O=C(C1CC1)N1CCc2cc(S(=O)(=O)N3CCOCC3)ccc21	–	–	–	–	–
Cc1cc(=O)n(Cc2c(F)cccc2Cl)c2c1c(C)nn2C	–	–	–	–	–
NC(=O)C1CCN(C(=O)C2CC(=O)N(c3ccc4c(c3)OCCO4)C2)CC1 (stereo not given)	–	–	-34.1	–	–
CC(/C=N/NC(=O)c1ccccc1F)=C\c1ccccc1	–	–	-35.2	–	–
Cc1ccc(-c2nnn(CC(=O)N(CC(=O)NCCC(C)C)c3ccc(F)cc3)n2)cc1	–	–	–	–	–
COc1cccc(NC(=O)CSc2nnc3ccc(-c4ccccn4)nn23)c1	–	–	–	–	–
COc1ccc(Cn2c(C)nc3ccc([N+](=O)[O-])cc3c2=O)cc1	–	–	-30.2	–	–
O=C(Nc1nccs1)c1ccc(CSc2ccccc2)o1	–	–	-40	–	–
Cc1ccc(NC(=O)OC(C)CNC(=O)Oc2cccc(C)c2)cc1 (stereo not given)	–	–	-32	–	–
Cc1ccc(NS(=O)(=O)c2cc(Br)cc3c2N(C(=O)C2CC2)CC3)cc1C	–	–	–	–	–
O=C(NCCN1CCNC1=O)C1CCC(=O)N(Cc2cccc(C(F)(F)F)c2)C1 (stereo not given)	–	–	–	–	–
CCOC(=O)c1cccc(NC(=O)CCn2c(-c3ccc(F)cc3)cc(C(=O)OCC)c2C)c1	–	–	–	–	–
CCN(C(=O)CSc1nc(-c2ccc(C(C)C)cc2)no1)c1cccc(C)c1	–	–	–	–	–
CCOC(=O)c1[nH]c(CN2CCN(c3ccc(OC)cc3)CC2)c(C(=O)OCC)c1C	·	–	–	64.4	–
C=CCNc1nc(N)c(C(=C(C#N)C#N)c2ccc(Br)cc2)s1	–	–	-31.5	–	–
COc1ccc(CCC(=O)N2CCN(S(=O)(=O)c3cccc(Cl)c3)CC2)cc1	–	–	-39	–	–
O=C(Cn1c(=O)c2cccn2c2ccc(F)cc21)N1CCN(c2ccccc2)CC1	–	–	–	–	–
O=C1CSC(=NC2CCCCC2)N1	–	–	–	–	–
COC(=O)c1cc(NC(=O)COC(=O)CN2C(=O)C3CC=CCC3C2=O)cc(C(=O)OC)c1 (stereo not given)	–	–	–	–	–
CCN1CCN(Cc2c(O)ccc3oc(C)c(C(=O)Nc4cccc(Cl)c4C)c23)CC1	–	–	–	–	–
O=C1NC(=O)/C(=C\c2ccccc2Oc2ccc(F)c(F)c2)S1	–	–	-34.3	–	–
COc1ccc(F)cc1S(=O)(=O)N1CCCN(S(=O)(=O)c2cc(F)ccc2OC)CC1	–	–	-30	–	–
SMILES	D1 potentiator	TRHR PAM	D1 antag	D1 ag	TRHR agonist
COc1ccc(/C=C2\Oc3cc(OC(=O)N4CCOCC4)ccc3C2=O)c(OC)c1	–	–	–	37.4	–
O=C(CCc1c[nH]c2ccccc12)NCCc1ccc(Cl)cc1	–	–	-32.6	–	–
Cc1nc(NC2=NCN(CCc3ccccc3)CN2)nc2ccccc12	–	–	–	–	–
CNC(=O)c1c(NC(=O)c2ccc(S(=O)(=O)N(C)c3ccccc3)cc2)sc2c1CCN(C(C)C)C2	–	–	–	90	62
CCOc1ccc(NC(=O)NC(=O)N(C(C)C)S(C)(=O)=O)cc1	–	–	-35	–	–
CC(=O)Nc1cccc(C(=O)NCc2ccc3c(c2)CCN3C(C)=O)c1	–	–	–	–	–
CCc1cc2c(cc3c(=O)n(CC(=O)NCCCN4CCCCCC4)nc(CC)n32)s1	–	–	–	–	–
CC(C)Cc1nnc(NC(=O)c2ccc3c(c2)OCCO3)s1	–	–	–	–	–
CC(C)CCN(CCC(C)C)CC(O)Cn1c2ccccc2c(=O)c2ccccc21 (stereo not given)	–	–	–	–	–
C=CCn1c(SCC(=O)Nc2cc(C)on2)nc2sc(CC)cc2c1=O	–	–	-41.9	–	–
Cc1ccc(C(=O)C(C)[n+]2cccc(C(N)=O)c2)cc1 (stereo not given)	–	–	–	–	–
CCCOc1ccc(N2C(=O)CC(N3CCN(c4nc5ccccc5s4)CC3)C2=O)cc1 (stereo not given)	–	–	-30.8	–	–
O=C1CS/C(=N/N=C2CCCC2)N1	–	–	-47.7	–	–
O=C(COc1ccc([N+](=O)[O-])cc1)Nc1nc2c(s1)CCCC2	–	–	–	–	–
Cc1ccc(S(=O)(=O)/N=C2/NC(=O)/C(=C/c3cc([N+](=O)[O-])ccc3O)S2)cc1	–	–	–	218.0	–
CC1=NN(c2ccccc2)C(=O)/C1=C/c1cn(C)c2ccccc12	–	–	–	–	–
CC(=O)CSc1nc2ccccc2o1	–	–	–	–	–
CCOC(=O)c1ccc(NC(=O)CC(=O)Nc2ccc3nc4n(c(=O)c3c2)CCCCC4)cc1	–	–	–	–	–
CCCS(=O)(=O)c1nc(S(=O)(=O)c2ccc(C)cc2)c(N(CC)CC)s1	–	–	–	–	–
COc1cc(/C=C2\S/C(=N/S(=O)(=O)c3ccc(C)cc3)NC2=O)c([N+](=O)[O-])cc1OC	–	–	–	–	–
Cc1nc2ccccc2n1CCOc1ccccc1	–	–	-42	–	–
CC(Oc1ccc(Br)cc1Cl)C(=O)Nc1ccncc1 (stereo not given)	–	–	-35	–	–
O=C(CN(C(=O)c1csnn1)c1ccc(Br)cc1)NC1CCCCC1	–	–	–	–	–
CCOC(=O)c1ccccc1NC(=O)C1CC(=O)N(C2CCCCC2)C1 (stereo not given)	–	–	–	–	–
O=C(CNS(=O)(=O)c1c(Cl)cccc1Cl)OCc1csc(-c2ccccc2)n1	–	–	-48	–	–
SMILES	D1 potentiator	TRHR PAM	D1 antag	D1 ag	TRHR agonist
CCN1CCc2c(sc(-n3cccc3)c2C(C)NC(=O)Nc2ccc(C(=O)OC)cc2)C1 (stereo not given)	–	–	–	–	–
C=CCn1c(=O)c2ccccc2n2c(SCC(=O)NC)nnc12	–	–	–	–	–
COC(=O)c1[nH]c2cccc(OC)c2c1NC(=O)CCN1CCC(C)CC1	–	–	–	–	–
CC(=O)Nc1ccc(S(=O)(=O)NCCNS(=O)(=O)c2ccc(NC(C)=O)cc2)cc1	–	–	–	–	–
C/C(=N\NC(=O)CCCNc1ccc(C)cc1)c1ccccn1	–	32.1	–	–	–
CS(=O)(=O)Nc1ccccc1C(=O)NCCSc1ccc(Cl)cc1	–	–	-31.9	–	–
